The text below walks through data of PubChem BioAssay (NCATS).

Results filed as inconclusive are left out. The source made the active and inactive calls. Unless noted, calls follow the shape of the dose curve; as a rule, active = well fitted curve in the direction sought with a large enough effect; inconclusive = small, poorly fitted or top-dose-only effect, or another doubt; inactive = no such curve, though single readings can be large; an effect the other way counts as inactive or inconclusive.

Experiment [1] concerns the target Voltage-gated inwardly rectifying potassium channel KCNH2 (Homo sapiens) (UniProt Q12809). As to the kind of experiment: qHTS Assay for Small Molecule Inhibitors of the Human hERG Channel Activity (AID 588834).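 Also: lower thallium flux fluorescence means stronger hERG block; nearly all actives have a fitted effect of over 50% in size.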 Also: potency is read from the fitted curve at half-maximal effect. In a few lines:
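U2OS cells transduced with hERG via BacMam (MOI ~100), plated 2000/well, loaded with FluxOR thallium dye, compound ~10 min, then stimulation buffer; fluorescence decrease read kinetically; AC50 from Hill fits.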
For orientation: In qHTS, concentration-response curves come from the screen itself.

Experiment [2] concerns the target Glutaminase kidney isoform, mitochondrial (Homo sapiens) (UniProt O94925). As to the kind of experiment: qHTS for Inhibitors of Glutaminase (GLS): LOPAC Validation (AID 624146).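 Also: glutamate product detected by oxidase and peroxidase coupled Amplex red fluorescence gain; series mostly up to about 46 µM; nearly all actives have a fitted effect of over 60% in size.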 In a few lines: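 Two-point fluorescence kinetic (t0, 30 min RT) for hKGA; glutamate detected via glutamate oxidase–HRP–Amplex Red. Substrate: 1 mM L-glutamine solution; buffer 45 mM KH2PO4, pH 8.2.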

Experiment [3] in a line: qHTS of Trypanosoma Brucei Inhibitors: LOPAC Validation (AID 624147). In a few lines:
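In this concentration-response screen, enzyme-free wells defined baseline while DMSO plates tracked drift. Each reaction combined TbPYK, substrate, compound and 130 uM ADP for 45 min at room temperature. Kinase-Glo Plus luminescence gave the signal.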

The target in experiment [4] is Glucagon-like peptide 1 receptor (Homo sapiens) (UniProt P43220). Nature of the experiment: qHTS of GLP-1 Receptor Agonists: LOPAC Validation (AID 624148).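 Also: luminescence from a luciferase reporter switched on by cAMP; higher luminescence signal means agonism.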 In a few lines: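 Agonism scored as increased luciferase luminescence driven by cAMP in HEK293 clones carrying GLP-1R. Cells settled 12 hours, received compound for 4-6 hr at 37 deg C, 5% CO2, and were read after 12 min detection reagent at RT.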

The nature of experiment [5]: qHTS of Nrf2 Activators: LOPAC Validation (AID 624149). In a few lines: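 AREc32_Fluc cells, 1000/well in OPTI-MEM with 5% FBS, grown overnight, then exposed to compounds for 24 hr at 37 deg C, 5% CO2. ARE-driven firefly luciferase read by Steady-Glo luminescence after 30 min at RT.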
The nature of experiment [6]: HTS Assay for Allosteric Antagonists of the Human D2 Dopamine Receptor: Hit Validation in HTRF (AID 624455).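 Also: stable D1 dopamine receptor cell line scored for blocking the D1 response.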 The essentials: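 Hit validation in cells stably expressing the D1 dopamine receptor, run in HTRF format. Compounds were tested for their ability to inhibit the D1-mediated response.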
Background: TR-FRET usually uses a lanthanide donor and a delayed reading to cut background.

A short description of experiment [7]: S16 Schwann cell PMP22 intronic element firefly luciferase assay (AID 624032). Also: series mostly up to about 58 µM; nearly all actives have a fitted effect of over 30% in size. In a few lines:
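Luciferase reporter of PMP22 intronic-element expression in stably transfected S16 rat Schwann cells, read by ONE-Glo luminescence after 24 h compound exposure at 37 C. Activity scaled between DMSO (0%) and positive-control PTC124; concentration-effect curves quality-classified.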

The nature of experiment [8]: S16 Schwann cell PMP22 intronic element beta-lactamase assay (AID 624044; calls by dose curve; also: nearly all actives have a fitted effect of over 15% in size). In a few lines: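 Rat S16 Schwann cells with beta-Lac driven by a PMP22 intronic element, compound-treated 24 h at 37 °C. LiveBLAzer FRET B/G read: 460 nm normalized to potassium clavulanate vs DMSO; 535 nm FRET as viability; concentration-effect curves classified.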
In experiment [9] the target is Luciferin 4-monooxygenase (Photinus pyralis) (UniProt P08659). As to the kind of experiment: Biochemical firefly luciferase enzyme assay for NPC (AID 624030).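 Also: purified P. pyralis luciferase at 10 nM with luciferin and ATP substrate; series mostly up to about 59 µM; nearly all actives have a fitted effect of over 70% in size.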 The essentials: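 Direct inhibition of firefly luciferase enzyme (10 nM final, 50 mM Tris Acetate) assessed by luminescence within 5 minutes. Percent activity scaled between DMSO and PTC124 positive control, with concentration-effect curves classified by fit quality and response.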

Experiment [10] can be described thus: S16 Schwann cell viability assay (CellTiter-Glo assay) (AID 624031).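 Also: cellular ATP luminescence as a viability measure; series mostly up to about 58 µM; nearly all actives have a fitted effect of over 70% in size.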 The essentials: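 Native S16 Schwann cells (rat), serum-containing medium, overnight attachment then 24 h drug exposure at 37 °C/5% CO2. CellTiter-Glo ATP signal; normalized to cell-free and vehicle wells.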
A general note: Cellular ATP, detected with luciferase, serves as a proxy for viable cell number.

Chain of Glutaminase kidney isoform, mitochondrial (Homo sapiens) (O94925 whole entry, looked up, canonical isoform): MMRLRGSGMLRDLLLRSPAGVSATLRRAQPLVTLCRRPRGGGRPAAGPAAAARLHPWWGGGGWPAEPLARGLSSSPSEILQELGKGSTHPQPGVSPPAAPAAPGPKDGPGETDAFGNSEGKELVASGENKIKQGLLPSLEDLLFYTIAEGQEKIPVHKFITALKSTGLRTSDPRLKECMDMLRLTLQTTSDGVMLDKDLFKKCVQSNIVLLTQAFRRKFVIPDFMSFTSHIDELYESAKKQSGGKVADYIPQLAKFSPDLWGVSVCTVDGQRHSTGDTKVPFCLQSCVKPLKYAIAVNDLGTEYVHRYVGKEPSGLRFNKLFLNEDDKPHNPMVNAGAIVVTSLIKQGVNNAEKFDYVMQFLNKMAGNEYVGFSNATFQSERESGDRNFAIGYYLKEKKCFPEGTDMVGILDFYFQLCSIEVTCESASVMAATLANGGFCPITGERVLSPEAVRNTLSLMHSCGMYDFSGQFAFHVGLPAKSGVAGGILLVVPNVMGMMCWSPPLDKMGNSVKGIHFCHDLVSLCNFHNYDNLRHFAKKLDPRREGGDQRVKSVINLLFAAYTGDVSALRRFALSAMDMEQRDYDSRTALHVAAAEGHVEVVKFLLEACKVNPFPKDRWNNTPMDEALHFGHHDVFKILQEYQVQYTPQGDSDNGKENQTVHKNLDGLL
Chain of Voltage-gated inwardly rectifying potassium channel KCNH2 (Homo sapiens) (Q12809 whole entry, looked up): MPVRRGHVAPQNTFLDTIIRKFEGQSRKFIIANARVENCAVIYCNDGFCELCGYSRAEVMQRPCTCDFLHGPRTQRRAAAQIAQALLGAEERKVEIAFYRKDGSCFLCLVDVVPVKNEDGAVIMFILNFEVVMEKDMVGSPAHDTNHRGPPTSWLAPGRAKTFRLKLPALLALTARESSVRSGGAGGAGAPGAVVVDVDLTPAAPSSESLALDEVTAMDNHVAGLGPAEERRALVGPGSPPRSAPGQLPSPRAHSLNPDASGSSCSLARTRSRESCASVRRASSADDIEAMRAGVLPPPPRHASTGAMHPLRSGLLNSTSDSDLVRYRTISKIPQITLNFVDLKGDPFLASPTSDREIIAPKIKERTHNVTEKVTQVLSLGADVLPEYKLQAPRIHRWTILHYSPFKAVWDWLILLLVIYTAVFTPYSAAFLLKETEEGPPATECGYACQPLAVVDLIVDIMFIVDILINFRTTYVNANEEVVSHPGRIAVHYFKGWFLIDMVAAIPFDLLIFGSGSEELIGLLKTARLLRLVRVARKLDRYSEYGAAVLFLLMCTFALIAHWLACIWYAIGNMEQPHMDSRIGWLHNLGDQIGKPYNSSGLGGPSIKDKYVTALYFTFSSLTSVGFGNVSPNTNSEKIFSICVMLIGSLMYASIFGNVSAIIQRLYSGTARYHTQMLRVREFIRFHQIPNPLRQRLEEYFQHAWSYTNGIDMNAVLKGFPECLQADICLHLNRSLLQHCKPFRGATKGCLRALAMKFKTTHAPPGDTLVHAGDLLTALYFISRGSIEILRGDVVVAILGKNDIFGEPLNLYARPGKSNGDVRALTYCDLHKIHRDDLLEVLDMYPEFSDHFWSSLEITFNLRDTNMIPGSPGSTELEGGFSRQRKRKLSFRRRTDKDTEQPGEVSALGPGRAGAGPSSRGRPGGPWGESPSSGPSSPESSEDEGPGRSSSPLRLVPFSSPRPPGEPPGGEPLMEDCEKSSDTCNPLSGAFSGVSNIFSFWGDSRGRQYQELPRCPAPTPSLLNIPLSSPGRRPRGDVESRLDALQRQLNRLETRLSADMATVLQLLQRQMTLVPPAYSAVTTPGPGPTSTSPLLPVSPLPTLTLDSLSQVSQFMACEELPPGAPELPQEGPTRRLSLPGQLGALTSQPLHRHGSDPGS
Chain of Glucagon-like peptide 1 receptor (Homo sapiens) (P43220 whole entry, looked up): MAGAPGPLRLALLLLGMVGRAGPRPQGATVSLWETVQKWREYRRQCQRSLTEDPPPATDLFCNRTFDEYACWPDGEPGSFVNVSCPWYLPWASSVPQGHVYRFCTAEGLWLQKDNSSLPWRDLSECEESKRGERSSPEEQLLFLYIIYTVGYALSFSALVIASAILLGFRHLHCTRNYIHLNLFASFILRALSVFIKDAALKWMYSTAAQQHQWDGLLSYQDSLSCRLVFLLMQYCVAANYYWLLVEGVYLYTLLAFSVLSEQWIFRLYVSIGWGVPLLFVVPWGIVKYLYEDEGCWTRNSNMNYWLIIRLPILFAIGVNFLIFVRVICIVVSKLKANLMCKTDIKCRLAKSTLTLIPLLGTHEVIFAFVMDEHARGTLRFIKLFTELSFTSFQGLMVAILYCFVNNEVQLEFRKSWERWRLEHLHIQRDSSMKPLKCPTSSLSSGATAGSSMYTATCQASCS
Chain of Luciferin 4-monooxygenase (Photinus pyralis) (P08659 whole entry, looked up): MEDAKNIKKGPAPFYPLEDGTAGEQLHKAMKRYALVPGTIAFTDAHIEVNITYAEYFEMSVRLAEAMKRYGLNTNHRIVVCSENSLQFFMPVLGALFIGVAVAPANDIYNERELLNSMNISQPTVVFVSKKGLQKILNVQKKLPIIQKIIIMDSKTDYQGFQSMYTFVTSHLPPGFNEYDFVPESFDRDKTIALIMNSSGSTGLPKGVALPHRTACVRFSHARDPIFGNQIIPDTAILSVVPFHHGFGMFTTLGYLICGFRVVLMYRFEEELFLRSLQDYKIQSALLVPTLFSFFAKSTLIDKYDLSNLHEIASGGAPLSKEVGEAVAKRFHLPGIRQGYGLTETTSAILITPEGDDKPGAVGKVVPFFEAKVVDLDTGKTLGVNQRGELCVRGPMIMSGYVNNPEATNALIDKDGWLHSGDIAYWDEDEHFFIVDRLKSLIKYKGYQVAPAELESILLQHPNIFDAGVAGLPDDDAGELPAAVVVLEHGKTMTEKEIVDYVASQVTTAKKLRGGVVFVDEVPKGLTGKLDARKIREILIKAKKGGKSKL

`CC(CN(C)C)CN1c2ccccc2CCc2ccccc21` (stereo unspecified): in experiment [1], the Potency is 7.08 µM (active). Besides, in experiment [2], the Potency result is “inactive”. Further, the call in experiment [3], in experiment [4], in experiment [5] and in experiment [6] was inactive.

For `COc1ccc2[nH]c(S(=O)Cc3ncc(C)c(OC)c3C)nc2n1` (stereo unspecified), the Potency result in experiment [1], in experiment [7] and in [8] was “inactive” each time.

For the compound `Nc1ncnc2c1ncn2[C@@H]1O[C@H](CO)[C@@H](O)[C@H]1O`, the Potency entry in experiment [9], in [10], in experiment [7] and in [2] was “inactive” in each case. The result in [3], in experiment [4], in [5] and in [6] was inactive.

On to `O=C(O)c1ccccc1O`, for which the Potency entry in experiment [1], in experiment [10] and in [8] was “inactive” in each case.

Take `CC(C)(C)c1onc(OCP(=O)(O)O)c1CC(N)C(=O)O` (stereo unspecified): the Potency entry in experiment [1] and in experiment [2] was “inactive” throughout. Also, the outcome in experiment [3], in experiment [4], in experiment [5] and in experiment [6] was inactive.
